# The sample as a whole holds a higher share of the strongest signals than the screen did.
# B1: EEA (Euonymus europaeus) (protein)
# chain: MASTIIATGPTYRVYCRAAPNYNMIVGKGVAFLAPIDETNELQYWYKDDTYSYIKDEAGLPAFSLVNKATGLTLKHSNHHPVPVKLVTYNPNVVDESVLWSQADDRGDGYSAIRSLTNPASHLEAAPLNDWSYNGAIIMGGVWIDAYNQQWKIEPHTG
# Tests used:
# Test in all cases: glycan array binding signal (z-score within array); higher = stronger binding
# Conditions in all cases: glycan notation: IUPAC condensed, linker removed
# Gal3S(b1-4)GlcNAc6S = target: Gal3S(b1-4)GlcNAc6S
# Procedure, shortened: (§1)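 The binding signal is a Z-score computed within each array and averaged over linkers. Arrays of the same protein sequence at different concentrations or buffers were also averaged together. Data originate from 3228 arrays in the Consortium for Functional Glycomics database, kept only where the protein sequence was available.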
# Gal6S(b1-4)GlcNAc6S = target: Gal6S(b1-4)GlcNAc6S
# Procedure, shortened: as §1
# GalNAc(b1-3)Gal = target: GalNAc(b1-3)Gal
# Procedure, shortened: as §1
# [1] = target: GalNAc(b1-4)GlcNAc(b1-2)Man(a1-3)[GalNAc(b1-4)GlcNAc(b1-2)Man(a1-6)]Man(b1-4)GlcNAc(b1-4)GlcNAc
# Procedure, shortened: as §1
# [2] = target: GlcNAc(b1-2)Gal(b1-3)GalNAc
# Procedure, shortened: as §1
# [3] = target: GlcNAc(b1-2)Man(a1-3)[GlcNAc(b1-2)Man(a1-6)]Man(b1-4)GlcNAc(b1-4)GlcNAc
# Procedure, shortened: as §1
# [4] = target: GlcNAc(b1-2)Man(a1-3)[GlcNAc(b1-4)][GlcNAc(b1-2)Man(a1-6)]Man(b1-4)GlcNAc(b1-4)GlcNAc
# Procedure, shortened: as §1
# [5] = target: GlcNAc(b1-2)[GlcNAc(b1-6)]Man(a1-6)[GlcNAc(b1-2)Man(a1-3)]Man(b1-4)GlcNAc(b1-4)[Fuc(a1-6)]GlcNAc
# Procedure, shortened: as §1
# [6] = target: GlcNAc(b1-3)Gal(b1-4)GlcNAc(b1-3)Gal(b1-4)GlcNAc(b1-3)Gal(b1-4)GlcNAc(b1-3)Gal(b1-4)GlcNAc(b1-2)Man(a1-3)[GlcNAc(b1-3)Gal(b1-4)GlcNAc(b1-3)Gal(b1-4)GlcNAc(b1-3)Gal(b1-4)GlcNAc(b1-3)Gal(b1-4)GlcNAc(b1-2)Man(a1-6)]Man(b1-4)GlcNAc(b1-4)[Fuc(a1-6)]GlcNAc
# Procedure, shortened: as §1
# GlcNAc(b1-6)GalNAc = target: GlcNAc(b1-6)GalNAc
# Procedure, shortened: as §1
# Kdn(a2-3)Gal(b1-4)Glc = target: Kdn(a2-3)Gal(b1-4)Glc
# Procedure, shortened: as §1
# [7] = target: Neu5Ac(a2-3)Gal(b1-3)GlcNAc(b1-6)GalNAc
# Procedure, shortened: as §1
# [8] = target: Neu5Ac(a2-3)Gal(b1-3)GlcNAc6S
# Procedure, shortened: as §1
# [9] = target: Neu5Ac(a2-3)Gal(b1-3)[Fuc(a1-4)]GlcNAc(b1-3)Gal(b1-3)[Fuc(a1-4)]GlcNAc
# Procedure, shortened: as §1
# [10] = target: Neu5Ac(a2-3)Gal(b1-4)GlcNAc(b1-2)[Neu5Ac(a2-3)Gal(b1-4)GlcNAc(b1-6)]Man(a1-6)[Neu5Ac(a2-3)Gal(b1-4)GlcNAc(b1-2)Man(a1-3)]Man(b1-4)GlcNAc(b1-4)GlcNAc
# Procedure, shortened: as §1
# [11] = target: Neu5Ac(a2-3)Gal(b1-4)[Fuc(a1-3)]GlcNAc(b1-6)[Gal(b1-3)]GalNAc
# Procedure, shortened: as §1
# [12] = target: Neu5Ac(a2-3)Gal6S(b1-4)GlcNAc
# Procedure, shortened: as §1
# [13] = target: Neu5Ac(a2-3)[GalNAc(b1-4)]Gal(b1-4)GlcNAc(b1-3)GalNAc
# Procedure, shortened: as §1
# [14] = target: Neu5Ac(a2-6)Gal(b1-3)GlcNAc(b1-3)[Gal(b1-4)GlcNAc(b1-6)]Gal(b1-4)Glc
# Procedure, shortened: as §1
# [15] = target: Neu5Ac(a2-6)Gal(b1-4)GlcNAc(b1-2)Man(a1-6)[Gal(b1-4)GlcNAc(b1-2)Man(a1-3)]Man(b1-4)GlcNAc(b1-4)GlcNAc
# Procedure, shortened: as §1
# [16] = target: Neu5Ac(a2-6)Gal(b1-4)GlcNAc(b1-2)[Neu5Ac(a2-6)Gal(b1-4)GlcNAc(b1-6)]Man(a1-6)[Neu5Ac(a2-6)Gal(b1-4)GlcNAc(b1-2)Man(a1-3)][GlcNAc(b1-4)]Man(b1-4)GlcNAc(b1-4)GlcNAc
# Procedure, shortened: as §1
# [17] = target: Neu5Ac(a2-8)Neu5Ac(a2-3)Gal(b1-4)GlcNAc
# Procedure, shortened: as §1
# [18] = target: Neu5Ac(a2-8)Neu5Ac(a2-8)Neu5Ac(a2-3)[GalNAc(b1-4)]Gal(b1-4)Glc
# Procedure, shortened: as §1
# Neu5Gc(a2-3)Gal(b1-4)Glc = target: Neu5Gc(a2-3)Gal(b1-4)Glc
# Procedure, shortened: as §1
# [19] = target: Neu5Gc(a2-3)Gal(b1-4)GlcNAc(b1-3)Gal(b1-4)GlcNAc(b1-2)Man(a1-3)[Neu5Gc(a2-3)Gal(b1-4)GlcNAc(b1-3)Gal(b1-4)GlcNAc(b1-2)Man(a1-6)]Man(b1-4)GlcNAc(b1-4)GlcNAc
# Procedure, shortened: as §1
# [20] = target: Neu5Gc(a2-3)Gal(b1-4)[Fuc(a1-4)]GlcNAc
# Procedure, shortened: as §1
binder,measurement,setting,value
B1,glycan array binding signal (z-score),Gal3S(b1-4)GlcNAc6S,-0.14
same,glycan array binding signal (z-score),Gal6S(b1-4)GlcNAc6S,-0.097
same,glycan array binding signal (z-score),GalNAc(b1-3)Gal,-0.178
same,glycan array binding signal (z-score),[1],0.509
same,glycan array binding signal (z-score),[2],-0.138
same,glycan array binding signal (z-score),[3],-0.152
same,glycan array binding signal (z-score),[4],-0.242
same,glycan array binding signal (z-score),[5],-0.204
same,glycan array binding signal (z-score),[6],-0.221
same,glycan array binding signal (z-score),GlcNAc(b1-6)GalNAc,-0.056
same,glycan array binding signal (z-score),Kdn(a2-3)Gal(b1-4)Glc,-0.177
same,glycan array binding signal (z-score),[7],-0.187
same,glycan array binding signal (z-score),[8],-0.092
same,glycan array binding signal (z-score),[9],-0.246
same,glycan array binding signal (z-score),[10],-0.137
same,glycan array binding signal (z-score),[11],-0.043
same,glycan array binding signal (z-score),[12],-0.212
same,glycan array binding signal (z-score),[13],0.46
same,glycan array binding signal (z-score),[14],-0.232
same,glycan array binding signal (z-score),[15],-0.233
same,glycan array binding signal (z-score),[16],-0.179
same,glycan array binding signal (z-score),[17],-0.253
same,glycan array binding signal (z-score),[18],-0.063
same,glycan array binding signal (z-score),Neu5Gc(a2-3)Gal(b1-4)Glc,-0.084
same,glycan array binding signal (z-score),[19],-0.183
same,glycan array binding signal (z-score),[20],-0.482
